Consider 15 compounds from PubChem BioAssay (NCI).

Values joined by “and” are separate entries in the source; they are usually repeats but may differ in a detail not shown here. Equal values may be shown once. Compounds without any hit were thinned out: in the full panel of roughly 83,000, 20% have a hit.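 Compound tested at a single concentration for 48 hours in 96-well plates; a percent growth value below 10 was scored as active.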 Active and inactive are the calls of the source.

Holding throughout (test): NCI-60 one-dose screen, 48 h (100 = growth as untreated, 0 = no growth, -100 = all killed)
Test [1] has as its system RPMI-8226 leukemia. The settings on record: 10 µM unless noted.
Test [2] deals with OVCAR-5 ovarian. The settings on record: 10 µM unless noted.
Test [3] has as its system OVCAR-4 ovarian. The settings on record: 10 µM unless noted.
Test [4] has as its system SK-OV-3 ovarian. To be noted: 10 µM unless noted.
The subject of test [5] is IGROV1 ovarian. To be noted: 10 µM unless noted.
Test [6] concerns OVCAR-3 ovarian. To be noted: 10 µM unless noted.
In test [7] the test system is HS 578T breast. To be noted: 10 µM unless noted.
Test [8] relates to NCI/ADR-RES ovarian. To be noted: 10 µM unless noted.
Test [9] concerns T-47D breast. The settings on record: 10 µM unless noted.
In test [10] the test system is OVCAR-8 ovarian. The settings on record: 10 µM.

Take `CO[C@H](/C(C)=C/C=C/C(C)=C/c1coc(C)n1)[C@H](C)[C@H]1C[C@@H](O)[C@@]2(C)O[C@H]2/C=C/[C@@H](C)[C@@H]2C[C@@H](CC(=O)O2)C[C@H]2O[C@@H]2C(=O)O1`: the growth in test [1] is -14.5% (active); in [2], 34.2% (inactive); in [3] it was -6.77% (active); in [4], 32.3% (inactive); in test [5], -35.5% (active); in [6] it was -36.3% (active). In addition, the growth in test [7] was -2.81% (active); in [8] it was 19% (inactive); in [9], 64% (inactive).
For the compound `Cc1ccc(C(=O)OC(C(=O)O)C(OC(=O)c2ccc(C)cc2)C(=O)O)cc1` (stereo not drawn) (tested in a mixture with another compound), the growth in test [1] was -3.01% (active); in test [10], 61.4% (inactive); in test [2], 67% (inactive); in [3], 58.9% (inactive); in [4], 69.7% (inactive); in test [5], 63% (inactive). Also, the growth in test [6] was 44.5% (inactive); in test [7] it was 40% (inactive); in [8] it was 56.3% (inactive).
Turning to `CCOC(=O)C(NC(=O)C(Cc1ccc(N(CCCl)CCCl)cc1)NC(C)=O)C(C)C` (stereo not drawn), the growth in test [1] was 85.1% (inactive); in [10], 83.1% (inactive); in test [2] it was 105% (inactive); in test [3], 96.4% (inactive); in test [4] it was 82.5% (inactive); in [5], 79.3% (inactive). In addition, the growth in test [6] was 92.5% (inactive); in test [7], 101% (inactive); in test [8], 88% (inactive); in test [9], 74.5% (inactive).
With `CC[C@](O)(C(=O)O)c1cc2n(c(=O)c1CO)Cc1cc3ccccc3nc1-2`, the growth is -36% (active) in test [1]; 9.24% (active) in test [2]; -19.4% (active) in test [3]; 12.4% (inactive) in [4]; -48.1% (active) in test [5]; -42.3% (active) in [6]. Further, the growth in test [7] was 29.4% (inactive); in test [8] it was 2.02% (active); in test [9], -6.44% (active).
For the compound `Cc1c(N)nc([C@H](CC(N)=O)NC[C@H](N)C(N)=O)nc1C(=O)N[C@H](C(=O)N[C@H](C)[C@@H](O)[C@H](C)C(=O)N[C@H](C(=O)NCCc1nc(-c2nc(C(=O)NCCC[S+](C)C)cs2)cs1)[C@@H](C)O)C(OC1OC(CO)C(O)C(O)C1OC1OC(CO)C(O)C(OC(N)=O)C1O)c1cnc[nH]1` (stereo partly drawn), the growth is 76.4% [2.5 µM] (inactive) in test [1]; 59.5% [2.5 µM] (inactive) in [2]; 104% [2.5 µM] (inactive) in test [3]; 98% [2.5 µM] (inactive) in test [4]; 42.3% [2.5 µM] (inactive) in test [5]; 83.5% [2.5 µM] (inactive) in test [6]. Further, the growth in [7] was -2.02% [2.5 µM] (active); in test [8], 39.3% [2.5 µM] (inactive); in test [9], 92.2% [2.5 µM] (inactive).
As for `CC1=C(CO)C2=C(C)C3(CC3)[C@@](C)(O)C(=O)C2=C1`, the growth in test [1] was 80.2% (inactive); in test [2], 14.3% (inactive); in test [4] it was 16.3% (inactive); in [6], -1.49% (active); in test [7] it was 8.86% (active); in [8], 3.84% (active). Also, the growth in [9] was 7.12% (active).
Consider `CC[n+]1c(-c2ccccc2)c2cc(N)ccc2c2ccc(N)cc21`, for which the growth was 7.63% (active) in [1]; 18.6% (inactive) in [10]; 49.4% (inactive) in test [2]; 11.6% (inactive) in test [3]; 47.3% (inactive) in [4]; 9.12% (active) in test [5]. Further, the growth in [6] was -0.305% (active); in test [7] it was 3.75% (active); in test [8] it was 87.6% (inactive); in test [9], 11.2% (inactive).
Regarding `NCCc1ccc(OCc2ccccc2)c(OCc2ccccc2)c1`, the growth in [1] is 69.7% (inactive); in [10], 79.3% (inactive); in [2] it was 105% (inactive); in test [3] it was 86.3% (inactive); in test [4], 91.2% (inactive); in test [5], 75.2% (inactive). The growth in test [6] was 88.3% (inactive); in test [7] it was 126% (inactive); in test [8] it was 87.9% (inactive); in test [9], 69.2% (inactive).
Consider `Oc1cccc2cccnc12`, for which the growth is 84% (inactive) and 97.1% (inactive) in test [1]; 81.9% (inactive) and 101% (inactive) and 105% (inactive) in test [10]; 89.4% (inactive) in test [2]; 60.6% (inactive) and 120% (inactive) and 114% (inactive) in [3]; 107% (inactive) and 97.8% (inactive) and 99.9% (inactive) in test [4]; 120% (inactive) and 118% (inactive) and 104% (inactive) in test [5]. Moreover, the growth is -6.09% (active) and 105% (inactive) and 104% (inactive) in [6]; 116% (inactive) and 101% (inactive) in [7]; 83% (inactive) and 108% (inactive) and 114% (inactive) in test [8]; 29% (inactive) and 95.8% (inactive) and 97.9% (inactive) in [9].
On to `CCC1(O)CC(OC2CC(N(C)C)C(OC3CC4OC5CC(=O)C(C)OC5OC4C(C)O3)C(C)O2)c2c(cc3c(c2O)C(=O)c2c(O)ccc(O)c2C3=O)C1C(=O)OC` (stereo not drawn), for which the growth is -53% (active) in test [1]; -16.1% (active) in test [2]; -53.9% (active) in [3]; 16.1% (inactive) in test [4]; -78.1% (active) in test [5]; 4.8% (active) in test [6]. Also, the growth in test [7] was -37% (active); in test [8], -20% (active); in test [9], -2.73% (active).
Consider `CC[C@@]1(O)C(=O)OCc2c1cc1n(c2=O)Cc2cc3ccccc3nc2-1`, for which the growth in test [1] was -39.7% (active); in test [2] it was -1.11% (active); in [3], -36.2% (active); in test [4] it was 7.05% (active); in [5] it was -62.2% (active); in test [6], -34% (active). The growth in [7] was 22.6% (inactive); in test [8], -2.49% (active); in [9], -7.95% (active).
On to `C[C@]12CC[C@H](O)CC1=CC[C@@H]1[C@@H]2CC[C@]2(C)C(=O)CC[C@@H]12`, for which the growth in test [1] was 80.4% (inactive); in test [2], 92.3% (inactive); in [3], 95.3% (inactive); in test [4], 116% (inactive); in test [5] it was 80.5% (inactive); in test [6], 90.6% (inactive). Besides, the values for the growth in test [7], in test [8] and in test [9] were 130% (inactive), 99.1% (inactive) and 96.4% (inactive), respectively.
`CC[C@@]1(O)C[C@H](OC2CC(N(C)C)C(O)C(C)O2)c2c(O)c3c(c(O)c2[C@H]1OC1CC(N(C)C)C(O)C(C)O1)C(=O)c1cccc(O)c1C3=O` (stereo partly drawn): the growth was -50.6% (active) in test [1]; -21% (active) in test [2]; -57.2% (active) in [3]; 24.2% (inactive) in test [4]; -71% (active) in test [5]; 1.09% (active) in test [6]. In addition, the growth in test [7] is -38.5% (active); in test [8], -12.7% (active); in [9], 1.62% (active).
Take `COc1ccccc1/C=C(/C)[N+](=O)[O-]`: the growth in test [1] is 0.614% (active) and 118% (inactive); in [10] it was 85.6% (inactive) and 103% (inactive); in [2], 104% (inactive) and 91.1% (inactive); in [3], 105% (inactive) and 102% (inactive); in test [4], 115% (inactive) and 81.6% (inactive); in test [5], 71.5% (inactive) and 95.9% (inactive). Further, the growth in test [6] is 78.2% (inactive) and 101% (inactive); in test [7] it was 97.2% (inactive) and 118% (inactive); in [8], 95.1% (inactive) and 104% (inactive); in test [9], 35.7% (inactive) and 86.6% (inactive).
For `Cc1cc(N=Nc2ccccc2C)ccc1N`, the growth is 17.5% (inactive) in test [1]; 82.1% (inactive) in test [10]; 84.7% (inactive) in test [2]; 69.2% (inactive) in test [3]; 99.1% (inactive) in test [4]; 77.1% (inactive) in [5]. For the same compound, the growth was 73.2% (inactive) in test [6], 79.4% (inactive) in [8] and 59% (inactive) in [9].
